# Assay results taken from the supplement of paper PMC10849652.
# Targets with a hit are over-represented here; the source holds about 8,800 in all. About 0.5% of all pairs of compound and target were hits. Values without a mark were called inactive.
# Assays:
# Assay in all cases: log2 fold change, soluble protein after heating vs DMSO (PISA); higher = thermal stabilisation; K562 lysate, 10 uM; active = over 0.2 and 3.5 SD of the protein, either way, in both replicates (recomputed)
# [1] = compound: Cc1cn(-c2cc(NC(=O)c3ccc(C)c(Nc4nccc(-c5cccnc5)n4)c3)cc(C(F)(F)F)c2)cn1 [nilotinib]
# In short: (§1)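 Following dounce homogenisation of K562 pellets in PBS pH 7.4 with 1 mM MgCl2, crude extract at 1 mg/mL protein was incubated for 30 min with 10 μM compound. Aliquots were then heated for 3 min over 48°C-58°C and pooled, NP-40 was added to 0.5% at 4°C, and soluble protein was recovered as the supernatant at 21,000xg for 90 min. Channel-sum-equalised TMTpro 16plex LC-MS/MS quantified this protein. Each value, from duplicates, is a log-two fold change in thermal stability relative to solvent controls.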
# [2] = compound: Cc1nc(Nc2n[nH]c3c2CN(C(=O)N[C@H](CN(C)C)c2ccccc2)C3(C)C)c2sccc2n1
# In short: as §1
# [3] = compound: Cc1nc(Nc2ncc(C(=O)Nc3c(C)cccc3Cl)s2)cc(N2CCN(CCO)CC2)n1 [dasatinib]
# In short: as §1
# [4] = compound: Cc1ncc(-c2ccnc(Nc3ccc(S(C)(=O)=O)cc3)n2)n1C(C)C
# In short: as §1
# [5] = compound: Cn1cc(-c2ccc3c(c2)CCN3C(=O)Cc2cccc(C(F)(F)F)c2)c2c(N)ncnc21
# In short: as §1
# [6] = compound: Cn1cc(CNCC2CCN(c3ncc(C(=O)NO)cn3)CC2)c2ccccc21 [quisinostat]
# In short: as §1
# [7] = compound: Cn1cncc1[C@@](N)(c1ccc(Cl)cc1)c1ccc2c(c1)c(-c1cccc(Cl)c1)cc(=O)n2C [tipifarnib]
# In short: as §1
# [8] = compound: NC(=O)Nc1cc(-c2cccc(F)c2)sc1C(=O)N[C@H]1CCCNC1
# In short: as §1
# [9] = compound: NC(=O)c1cnc(N[C@@H]2CCCC[C@@H]2N)nc1Nc1cccc(-n2nccn2)c1
# In short: as §1
# [10] = compound: NC1(c2ccc(-c3nc4ccn5c(=O)[nH]nc5c4cc3-c3ccccc3)cc2)CCC1
# In short: as §1
# [11] = compound: NCC(=O)Nc1ccc(-n2nc(C(F)(F)F)cc2-c2ccc3c(ccc4ccccc43)c2)cc1
# In short: as §1
# [12] = compound: O=C(CCCCCCC(=O)Nc1ccccc1)NO [vorinostat]
# In short: as §1
# [13] = compound: O=C(O)c1ccc2c(c1)nc(Nc1cccc(Cl)c1)c1ccncc12 [silmitasertib]
# In short: as §1
# [14] = compound: O=C1NC(=O)C(c2cnc3ccccn23)=C1c1cn2c3c(cc(F)cc13)CN(C(=O)N1CCCCC1)CC2
# In short: as §1
# [15] = compound: c1cn2cc(-c3ccc4cn[nH]c4c3)nc(Nc3ccc(N4CCOCC4)cc3)c2n1 [entospletinib]
# In short: as §1
# Chain of UniProt O00763 (O00763 whole entry, looked up): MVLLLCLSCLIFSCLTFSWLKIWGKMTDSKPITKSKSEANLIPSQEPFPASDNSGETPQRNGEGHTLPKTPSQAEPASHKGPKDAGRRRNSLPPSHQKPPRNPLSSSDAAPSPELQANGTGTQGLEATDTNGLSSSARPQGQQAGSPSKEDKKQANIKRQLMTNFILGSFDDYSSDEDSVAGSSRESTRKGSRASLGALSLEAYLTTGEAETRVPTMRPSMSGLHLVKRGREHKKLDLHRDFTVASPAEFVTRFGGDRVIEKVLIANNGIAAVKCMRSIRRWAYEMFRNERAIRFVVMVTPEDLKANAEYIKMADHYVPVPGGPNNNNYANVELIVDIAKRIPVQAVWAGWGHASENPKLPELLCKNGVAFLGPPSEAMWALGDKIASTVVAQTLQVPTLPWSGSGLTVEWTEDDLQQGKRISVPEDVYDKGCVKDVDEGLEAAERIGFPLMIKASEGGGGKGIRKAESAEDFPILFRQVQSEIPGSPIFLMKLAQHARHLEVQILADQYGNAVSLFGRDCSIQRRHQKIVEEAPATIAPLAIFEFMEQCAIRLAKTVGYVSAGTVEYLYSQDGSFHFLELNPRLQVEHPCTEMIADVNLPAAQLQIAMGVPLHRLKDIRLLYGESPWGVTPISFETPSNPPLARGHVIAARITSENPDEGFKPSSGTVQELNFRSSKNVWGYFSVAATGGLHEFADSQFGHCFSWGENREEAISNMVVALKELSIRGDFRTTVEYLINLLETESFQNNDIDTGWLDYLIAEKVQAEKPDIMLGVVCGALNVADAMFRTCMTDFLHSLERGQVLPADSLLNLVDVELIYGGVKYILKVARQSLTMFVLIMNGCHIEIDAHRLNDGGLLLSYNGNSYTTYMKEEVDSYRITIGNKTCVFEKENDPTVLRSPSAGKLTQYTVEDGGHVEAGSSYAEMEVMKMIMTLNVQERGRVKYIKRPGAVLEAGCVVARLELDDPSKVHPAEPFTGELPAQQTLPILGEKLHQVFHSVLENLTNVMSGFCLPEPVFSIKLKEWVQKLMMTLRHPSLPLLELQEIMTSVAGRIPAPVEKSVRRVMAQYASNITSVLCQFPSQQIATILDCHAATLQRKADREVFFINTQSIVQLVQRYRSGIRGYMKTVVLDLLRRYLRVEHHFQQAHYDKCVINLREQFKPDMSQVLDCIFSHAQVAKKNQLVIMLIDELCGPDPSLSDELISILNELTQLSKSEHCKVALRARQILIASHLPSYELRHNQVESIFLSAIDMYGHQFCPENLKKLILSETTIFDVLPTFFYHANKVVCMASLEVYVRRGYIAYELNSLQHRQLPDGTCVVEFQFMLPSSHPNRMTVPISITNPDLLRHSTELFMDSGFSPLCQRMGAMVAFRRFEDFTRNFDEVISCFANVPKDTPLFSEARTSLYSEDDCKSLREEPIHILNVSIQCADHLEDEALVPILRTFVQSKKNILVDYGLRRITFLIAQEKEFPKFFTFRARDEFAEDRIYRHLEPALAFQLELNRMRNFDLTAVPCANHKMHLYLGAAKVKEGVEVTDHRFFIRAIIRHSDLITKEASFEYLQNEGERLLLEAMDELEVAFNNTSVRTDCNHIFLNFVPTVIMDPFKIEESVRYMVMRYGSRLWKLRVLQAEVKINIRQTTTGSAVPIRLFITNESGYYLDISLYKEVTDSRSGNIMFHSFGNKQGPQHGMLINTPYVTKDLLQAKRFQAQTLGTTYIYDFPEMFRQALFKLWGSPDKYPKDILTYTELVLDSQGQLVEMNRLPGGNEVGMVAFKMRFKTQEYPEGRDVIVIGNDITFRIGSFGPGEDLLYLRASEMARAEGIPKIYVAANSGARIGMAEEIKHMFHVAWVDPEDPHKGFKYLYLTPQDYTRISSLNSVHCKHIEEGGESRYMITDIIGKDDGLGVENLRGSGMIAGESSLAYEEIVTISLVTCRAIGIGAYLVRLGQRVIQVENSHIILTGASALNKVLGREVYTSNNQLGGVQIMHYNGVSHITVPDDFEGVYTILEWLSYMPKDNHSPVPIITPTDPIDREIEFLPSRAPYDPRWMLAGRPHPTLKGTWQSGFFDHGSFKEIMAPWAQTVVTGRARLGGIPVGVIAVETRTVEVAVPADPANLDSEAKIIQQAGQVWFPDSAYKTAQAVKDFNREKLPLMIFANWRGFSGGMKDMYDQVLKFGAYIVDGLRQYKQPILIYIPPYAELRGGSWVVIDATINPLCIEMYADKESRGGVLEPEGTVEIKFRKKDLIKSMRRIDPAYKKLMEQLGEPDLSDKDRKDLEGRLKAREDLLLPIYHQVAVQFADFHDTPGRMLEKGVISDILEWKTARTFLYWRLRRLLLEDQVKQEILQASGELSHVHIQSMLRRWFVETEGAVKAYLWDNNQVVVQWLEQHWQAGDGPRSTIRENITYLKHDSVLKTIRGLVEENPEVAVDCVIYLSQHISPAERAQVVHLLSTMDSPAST
# Chain of UniProt Q96P48 (Q96P48 whole entry, looked up): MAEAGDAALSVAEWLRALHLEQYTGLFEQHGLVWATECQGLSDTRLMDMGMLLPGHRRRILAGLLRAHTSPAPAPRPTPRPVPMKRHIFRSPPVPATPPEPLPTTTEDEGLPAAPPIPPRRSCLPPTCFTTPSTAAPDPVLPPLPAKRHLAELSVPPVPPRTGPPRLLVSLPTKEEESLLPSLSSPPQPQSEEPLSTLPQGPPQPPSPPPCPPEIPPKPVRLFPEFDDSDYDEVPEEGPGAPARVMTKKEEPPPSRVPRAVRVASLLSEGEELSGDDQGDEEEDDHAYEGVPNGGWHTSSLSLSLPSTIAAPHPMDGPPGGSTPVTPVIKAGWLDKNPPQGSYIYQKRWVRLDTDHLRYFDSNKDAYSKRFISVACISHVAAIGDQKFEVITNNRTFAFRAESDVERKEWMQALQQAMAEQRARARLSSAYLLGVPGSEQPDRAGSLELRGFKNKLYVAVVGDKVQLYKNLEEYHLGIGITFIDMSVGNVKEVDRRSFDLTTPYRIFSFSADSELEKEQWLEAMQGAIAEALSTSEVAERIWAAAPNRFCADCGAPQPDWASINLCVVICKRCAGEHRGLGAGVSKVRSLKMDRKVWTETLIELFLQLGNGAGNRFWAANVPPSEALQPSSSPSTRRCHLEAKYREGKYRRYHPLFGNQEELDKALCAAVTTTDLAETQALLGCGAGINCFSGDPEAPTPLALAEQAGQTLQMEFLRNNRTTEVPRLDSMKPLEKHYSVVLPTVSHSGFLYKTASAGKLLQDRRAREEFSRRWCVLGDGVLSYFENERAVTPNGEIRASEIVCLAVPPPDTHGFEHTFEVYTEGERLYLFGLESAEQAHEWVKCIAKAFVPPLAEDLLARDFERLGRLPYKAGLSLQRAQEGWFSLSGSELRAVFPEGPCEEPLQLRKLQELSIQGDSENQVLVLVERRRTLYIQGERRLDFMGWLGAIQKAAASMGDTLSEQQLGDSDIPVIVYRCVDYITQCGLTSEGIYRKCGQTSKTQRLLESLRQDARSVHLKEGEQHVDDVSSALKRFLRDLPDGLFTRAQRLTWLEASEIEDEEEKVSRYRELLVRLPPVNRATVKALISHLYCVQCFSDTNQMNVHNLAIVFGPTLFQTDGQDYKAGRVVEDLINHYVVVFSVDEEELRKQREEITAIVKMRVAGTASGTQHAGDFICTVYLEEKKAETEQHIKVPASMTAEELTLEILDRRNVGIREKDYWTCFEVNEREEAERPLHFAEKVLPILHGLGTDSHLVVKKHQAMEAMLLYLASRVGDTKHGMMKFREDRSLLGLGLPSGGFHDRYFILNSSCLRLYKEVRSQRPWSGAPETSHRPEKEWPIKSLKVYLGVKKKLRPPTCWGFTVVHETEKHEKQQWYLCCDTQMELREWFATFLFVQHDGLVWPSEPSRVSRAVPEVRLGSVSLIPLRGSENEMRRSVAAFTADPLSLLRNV
# Chain of UniProt P33121 (P33121 whole entry, looked up): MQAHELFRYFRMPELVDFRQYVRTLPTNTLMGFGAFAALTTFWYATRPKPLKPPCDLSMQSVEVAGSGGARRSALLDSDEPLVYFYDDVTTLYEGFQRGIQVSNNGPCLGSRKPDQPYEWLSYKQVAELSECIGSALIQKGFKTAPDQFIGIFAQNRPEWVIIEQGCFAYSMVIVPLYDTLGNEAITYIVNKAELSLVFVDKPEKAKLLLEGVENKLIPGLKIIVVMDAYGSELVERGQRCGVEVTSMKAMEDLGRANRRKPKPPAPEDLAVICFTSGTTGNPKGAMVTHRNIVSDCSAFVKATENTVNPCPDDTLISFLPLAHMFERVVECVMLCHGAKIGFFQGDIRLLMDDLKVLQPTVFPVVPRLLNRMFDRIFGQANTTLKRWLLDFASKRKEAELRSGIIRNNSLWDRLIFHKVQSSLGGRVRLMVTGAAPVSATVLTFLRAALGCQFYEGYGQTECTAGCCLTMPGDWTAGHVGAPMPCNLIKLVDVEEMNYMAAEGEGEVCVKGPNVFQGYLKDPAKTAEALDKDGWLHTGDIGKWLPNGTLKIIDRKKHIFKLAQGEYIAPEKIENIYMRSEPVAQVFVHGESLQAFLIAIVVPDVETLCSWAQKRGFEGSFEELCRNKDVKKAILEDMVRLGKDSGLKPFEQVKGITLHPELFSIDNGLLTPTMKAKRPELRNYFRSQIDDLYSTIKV
# Chain of UniProt Q9BTT0 (Q9BTT0 whole entry, looked up): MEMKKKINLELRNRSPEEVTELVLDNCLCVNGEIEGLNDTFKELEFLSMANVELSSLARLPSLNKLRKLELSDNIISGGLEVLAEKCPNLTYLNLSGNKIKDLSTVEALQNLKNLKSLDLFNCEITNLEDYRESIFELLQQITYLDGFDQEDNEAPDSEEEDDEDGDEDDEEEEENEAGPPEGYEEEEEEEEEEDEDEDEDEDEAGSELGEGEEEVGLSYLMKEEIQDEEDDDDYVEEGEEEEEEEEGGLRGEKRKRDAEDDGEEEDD
# Chain of UniProt P07311 (P07311 whole entry, looked up): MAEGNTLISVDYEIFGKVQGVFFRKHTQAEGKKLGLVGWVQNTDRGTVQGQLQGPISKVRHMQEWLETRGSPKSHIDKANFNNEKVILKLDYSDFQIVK
Target,log2 fold change [1],log2 fold change [2],log2 fold change [3],log2 fold change [4],log2 fold change [5],log2 fold change [6],log2 fold change [7],log2 fold change [8],log2 fold change [9],log2 fold change [10],log2 fold change [11],log2 fold change [12],log2 fold change [13],log2 fold change [14],log2 fold change [15]
ACACB (UniProt O00763),-0.001,-0.042,-0.021,-0.052,0.05,-0.061,0.048,0.062,-0.001,-0.018,-0.026,-0.438 (active),0.03,-0.009,0.088
AGTPBP1 (UniProt Q9UPW5),0.077,-0.205,0.038,0.1,-0.032,-0.197,0.207,0.038,0.045,0.115,0.125,-0.033,-0.012,0.11,0.035
ACSL1 (UniProt P33121),-0.004,-0.002,-0.132,0.013,0.05,0.007,-0.013,0.034,-0.025,-0.04,-0.092,-0.221 (active),0.138,-0.031,-0.027
AIP (UniProt O00170),0.024,-0.001,0.018,0.028,0.008,0.007,0.027,-0.011,-0.016,0.024,-0.001,-0.061,-0.032,0.003,-0.003
AKR1B1 (UniProt P15121),0.031,-0.022,0.086,0.028,-0.136,0.016,-0.036,0.03,-0.009,0.038,-0.018,0.24 (active),-0.004,-0.026,-0.065
ASB6 (UniProt Q9NWX5),-0.024,0.01,0.01,0.029,-0.025,-0.002,0.041,-0.01,0.016,0.08,0.116,-0.005,-0.057,-0.019,0.074
ACYP1 (UniProt P07311),-0.014,0.019,0.022,-0.028,0.014,0.024,0.019,-0.029,-0.013,0.039,-0.015,0.127,-0.028,-0.002,0.008
ARAP1 (UniProt Q96P48),-0.009,-0.029,-0.036,-0.032,0.013,-0.072,-0.041,0.029,0.006,0.003,-0.04,-0.379 (active),0.017,-0.014,-0.012
ANP32E (UniProt Q9BTT0),0.075,0.025,0.015,0.028,-0.038,0.016,-0.02,-0.011,-0.065,0.023,0.021,0.217,-0.029,-0.011,0.012
ANKRD27 (UniProt Q96NW4),0.016,0.049,-0.01,0.061,-0.023,-0.177,-0.067,0.05,0.025,-0.033,-0.066,-0.451 (active),-0.025,0.022,0.01
ALG13 (UniProt Q9NP73),0.089,-0.012,-0.044,0.218,0,-0.067,-0.036,-0.004,0.028,-0.009,-0.027,-0.339 (active),-0.01,0.014,-0.082
ABHD17B (UniProt Q5VST6),0.032,0.057,0.007,0.087,0.095,0.003,-0.099,0.009,-0.041,0.009,0.096,0.219,-0.021,0.032,0.2
ALDH1L2 (UniProt Q3SY69),-0.013,0.01,-0.021,0.012,0.046,-0.027,0.012,0.026,0.05,-0.042,0.017,0.106,0.016,-0.027,0.031
ADAR isoform 4 (UniProt P55265),0.006,0.012,-0.026,-0.027,0.009,-0.114,-0.009,0.015,-0.009,0.029,-0.029,-0.35 (active),0.019,-0.031,0.022
AFF1 isoform 2 (UniProt P51825),-0.069,0.022,0.059,0.069,-0.043,-0.01,0.028,-0.005,0.194,0.008,0.019,-0.074,-0.046,-0.046,-0.064
ABCF3 (UniProt Q9NUQ8),-0.025,0.014,-0.053,0.001,0.044,-0.04,-0.003,0.012,0.011,-0.062,0.026,-0.439 (active),0.033,-0.004,-0.013
ARL1 (UniProt P40616),0.092,-0.074,0.026,-0.118,-0.016,-0.082,-0.268,0.01,-0.001,0.005,0.017,-0.293 (active),-0.048,0.027,0.034
ARFGAP1 (UniProt Q8N6T3),0.159,0.1,-0.03,-0.016,-0.043,-0.004,-0.475 (active),0.063,-0.032,-0.111,0.063,0.253,-0.066,-0.12,0.038
AKAP11 (UniProt Q9UKA4),-0.001,-0.06,-0.074,0.188,0.092,0.012,0.022,0.008,0.014,-0.05,-0.066,-0.164,0.019,-0.057,0.015
